Experimental data published in PubChem BioAssay AID2017 (National Center for Advancing Translational Sciences (NCATS), 2009).
Records with an inconclusive call do not appear. Activity calls are given as the source filed them. Calls follow the shape of the dose curve; as a rule, active = well fitted curve in the direction sought with a large enough effect; inconclusive = small, poorly fitted or top-dose-only effect, or another doubt; inactive = no such curve, though single readings can be large or run the other way.

What follows are compounds tested on 4-diphosphocytidyl-2-C-methyl-D-erythritol kinase IspE (bacterial, species not stated) (assay: Confirmatory Assay for Inhibitors of Human Galactokinase (GALK): CDP-Me assay counterscreen). Conditions: ATP depletion, Kinase-Glo luminescence; series mostly up to 115 µM; activity change, negative = inhibition: at the top concentration.
How it was run: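 CMK (0.25 ug/mL) with 15 uM ATP and 30 uM CDP-ME in 20 mM HEPES pH8.0, 5 mM MgCl2, 40 mM KCl, 1 mM DTT, 0.01% BSA; 1 h room temperature. Residual ATP read by Kinase-Glo Plus luminescence.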

Compound | activity change, negative = inhibition
O=C1CCCC2=C1C1(CCCCC1)N=C(Nc1nc3ccccc3o1)N2 | -2.3% (inactive)
Cc1[nH][nH]c(=O)c1C(c1ccc(-c2ccc(Cl)c(C(=O)O)c2)o1)c1c(C)[nH][nH]c1=O | -6.09% (inactive)
CCOC(=O)c1c(C)[nH]c2c1-c1ccccc1C(=O)C2=O | -7.25% (inactive)
CS(=O)(=O)C1=NSC2=NC(=O)/C(=C\c3ccc(OS(=O)(=O)c4ccccc4)cc3)C(=N)N21 | -8.39% (inactive)
Cc1nc(NS(=O)(=O)c2ccc(Cl)s2)c2c3c(sc2n1)CCCC3 | 1.29% (inactive)
O=C(O)c1cccc(S(=O)(=O)N2CCC(n3nnc4cc(C(F)(F)F)ccc43)CC2)c1 | 1.46% (inactive)
C[C@H](NC(=O)C1CCC(CNC(=O)[C@@H]2CCCN2C(=O)OC(C)(C)C)CC1)C(=O)O (stereo not given in full) | 3.35% (inactive)
CCS(=O)(=O)C1=NSC2=NC(=O)/C(=C\c3ccc(OS(=O)(=O)c4ccccc4)c(OC)c3)C(=N)N21 | -10.4% (inactive)
CCOC(=O)c1cc(-c2ccc(/C=C3/C(=O)N(c4ccc(C(=O)O)cc4)N=C3C)o2)ccc1Cl | -0.967% (inactive)
COC(=O)c1ccc(CSc2ccc3nnc(-c4ccccn4)n3n2)o1 | -0.879% (inactive)
O=C(O)c1ccc(NC2=C/C(=N/S(=O)(=O)c3ccccc3)c3ccccc3C2=O)cc1 | -4.74% (inactive)
COc1cc(/C=C2\C(=O)ON=C2c2ccccc2)cc(Br)c1O | -2.63% (inactive)
O=C1/C(=C\c2ccc(O)c(O)c2)C(c2ccccc2)=NN1c1ccccc1 | 6.47% (inactive)
O=C(NCCc1ccccc1)c1ccc2c(=O)[nH]c3c(C(=O)NCC4CCCO4)sc(=S)n3c2c1 (stereo not given) | -12.4% (inactive)
O=C1c2ccccc2C(=O)C12OC2c1cccc2ccccc12 (stereo not given) | -1.36% (inactive)
O=C(COc1ccccc1/C=C\c1[nH]c(=O)[nH]c(=O)c1[N+](=O)[O-])Nc1ccccc1 | -1.25% (inactive)
Cc1ccc(F)c(NC(=O)/C(C#N)=C(\O)c2ccc(C(C)(C)C)cc2)c1 | -5.97% (inactive)
Cc1snc(S(=O)(=O)/C(C#N)=N/Nc2cccc(C(F)(F)F)c2)c1C#N | -2.05% (inactive)
Cc1nn(Cc2noc(C(=O)NCC3CCCO3)n2)c(C)c1Br (stereo not given) | -0.906% (inactive)
C=CCN1C(=O)/C(=C/c2ccc(OC(C)=O)c(OCC)c2[N+](=O)[O-])SC1=S | -15.3% (inactive)
CCN1CCN(CCNC(=O)c2ccc3nc(-c4cccc(C)c4)c(-c4cccc(C)c4)nc3c2)CC1 | -1.48% (inactive)
N#C/C(=C(/O)c1cc2ccccc2o1)c1nc2ccccc2s1 | -3.31% (inactive)
N#C/C(=C(/O)Cc1cccc2ccccc12)c1nc2ccccc2s1 | -0.506% (inactive)
CC1=NN(c2ccccc2)C(=O)/C1=C/c1c(O)n(-c2ccc(F)c(Cl)c2)[nH]c1=O | -6.6% (inactive)
O=c1[nH]c(/C=C/c2ccc([N+](=O)[O-])cc2)c([N+](=O)[O-])c(=O)[nH]1 | -4.01% (inactive)
